The campaign covered roughly 1,700 compounds. About 150 (8.8%) were called active. Another 19% or so got no clear call; they are omitted.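 How the source made its calls: active means fluorescence change differing from the plate's solvent-only control wells at 99.7% confidence in both duplicates, whether higher or lower; inconclusive means differs from solvent controls in only one of two duplicates; inactive means the rest.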 Only a sample is shown.

The target in the experiment is Muscarinic acetylcholine receptor M4 (Rattus norvegicus) (UniProt P08485). Kind of experiment: rat M4 muscarinic receptor activation – cell-based, agonist mode, counter-screen for M1 allosteric modulator project, confirmation (AID 1741). Conditions: CHO M4/Gqi5 cells, Fluo-4 calcium fluorescence, at 10 µM, actives lie on both sides. A general note: Counterscreens check selectivity or assay interference.
Chain of Muscarinic acetylcholine receptor M4 (Rattus norvegicus) (P08485 whole entry, looked up): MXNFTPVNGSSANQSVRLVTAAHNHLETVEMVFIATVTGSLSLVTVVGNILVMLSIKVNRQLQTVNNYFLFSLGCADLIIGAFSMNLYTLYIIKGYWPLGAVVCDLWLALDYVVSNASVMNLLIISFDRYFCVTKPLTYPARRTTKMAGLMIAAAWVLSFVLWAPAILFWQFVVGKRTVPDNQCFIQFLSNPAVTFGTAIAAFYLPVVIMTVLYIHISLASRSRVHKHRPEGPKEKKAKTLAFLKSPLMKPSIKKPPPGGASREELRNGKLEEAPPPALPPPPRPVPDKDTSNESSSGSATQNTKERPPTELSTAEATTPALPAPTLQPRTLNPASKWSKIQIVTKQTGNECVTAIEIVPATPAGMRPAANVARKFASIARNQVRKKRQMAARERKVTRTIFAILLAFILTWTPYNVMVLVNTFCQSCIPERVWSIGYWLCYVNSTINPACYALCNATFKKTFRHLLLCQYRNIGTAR
On to `Nc1ccc(SCCN2C(=O)c3ccccc3C2=O)cc1`, for which the fluorescence change (max-min) is -77.3 (inactive).
Then `O=C(NCCC1=CCCCC1)C1CCN(Cc2cnn(-c3ccccc3)c2-n2cccc2)CC1`, with -67.1 (inactive); and `CC(NC(=O)CSc1nc2c(cc1C#N)CN(C)CC2)c1ccccc1` (stereo unspecified), with -18.9 (inactive); and `O=C(Nc1cccc(-c2nnc(-c3ccccc3)o2)c1)C1CCCO1` (stereo unspecified), with -67.5 (inactive).
On to `O=C(Cn1cc(C(=O)c2cccs2)c2ccccc21)NCc1cccs1`, for which the fluorescence change (max-min) was -25 (inactive).
Then `CC(=O)Nc1ccc(NC(=O)CN2CCCC(C)C2)c(Cl)c1` (stereo unspecified), with -37.2 (inactive); and `COc1ccc(N(CC(=O)NC(C)(C)C)C(=O)c2ccco2)cc1`, with -53.4 (inactive).
In the case of `Fc1ccc2[nH]c3c(N4CCSCC4)ncnc3c2c1` it was -68.8 (inactive).
In the case of `Cc1ccc(S(=O)(=O)Nc2ccc3ncccc3c2)cc1` it was -7.21 (inactive).
On to `Cc1ccc2oc(=O)c3cnn(CC(=O)N4CCN(c5ccccn5)CC4)c3c2c1`, for which the fluorescence change (max-min) was -22 (inactive).
Then `COc1ccccc1N1CCN(C(=O)c2cn(-c3ccccc3)nc2-c2cccnc2)CC1`, with -73.3 (inactive); and `CCn1c(NCCc2ccc(OC)c(OC)c2)nc2c1c(=O)n(C)c(=O)n2C`, with -47.9 (inactive).
On to `Cc1nc(CNS(=O)(=O)c2ccc(Oc3ccccc3)cc2)cs1`, for which the fluorescence change (max-min) is 2.92 (inactive).
Then `COc1ccc(C(C(O)C(=O)c2c[nH]c3ccccc23)N2CCN(c3ccccc3)CC2)cc1` (stereo unspecified), with -6.79 (inactive); and `CC1CCCC(C)N1C(=O)CN1CCN(c2nc(-c3ccc(F)cc3)cs2)CC1` (stereo unspecified), with -9.73 (inactive); and `COc1ccc(CCNC(=O)C2CCN(c3nn4c(=O)cc(C)nc4s3)CC2)cc1OC`, with -40 (inactive).
In the case of `O=C(Nc1nc(-c2ccc3c(c2)OCO3)cs1)c1ccncc1` it was -52 (inactive); in that of `O=C(Nc1cccc(NC(=O)N2CCN(c3ccccc3)CC2)c1)N1CCN(c2ccccc2)CC1`, -12.4 (inactive); in that of `COc1ccccc1NC1=NC(c2ccc(Cl)cc2)N=C(N)N1` (stereo unspecified), -38.9 (inactive).
In the case of `CN1C(=O)c2ccc(NC(=O)c3c(F)c(F)c(F)c(F)c3F)cc2C1=O`, the fluorescence change (max-min) is -27.8 (inactive).
In the case of `Cc1cc(NC(=O)COc2ccc(Cl)cc2Cl)n(CCC#N)n1` it was -13.8 (inactive); in that of `CCCN1CC=C2C(C#N)=C(N)C(C#N)(C#N)C(c3cc(OC)ccc3OC)C2C1` (stereo unspecified), 84.1 (inactive); in that of `Cc1nn2c(c1-c1ccccc1)N=C(c1ccco1)CC2c1ccccc1` (stereo unspecified), 5.67 (inactive).
Then `CCOc1ccc2[nH]c(=O)c(CN(Cc3nnnn3Cc3ccccc3)CC3CCCO3)cc2c1` (stereo unspecified), with -7.46 (inactive); and `COCCNC(=O)C(c1ccc(C)o1)N(Cc1cccs1)C(=O)c1snc(C(N)=O)c1N` (stereo unspecified), with -6.44 (inactive).
On to `COc1ccc(N(C(=O)c2cccnc2)S(=O)(=O)c2ccc3c(c2)n(C)c(=O)n3C)cc1`, for which the fluorescence change (max-min) was -59.4 (inactive).
`CCOC(=O)c1cc2n(c1N)-c1ccccc1C2=O`: the fluorescence change (max-min) was 2020 (active).
Then `COc1cccc2c(C)c(C(=O)O)[nH]c12`, with -9.04 (inactive); and `O=C1c2ccccc2-c2ncnc3c(N4CCOCC4)cc(N4CCOCC4)c1c23`, with -22.7 (inactive).
In the case of `Cc1nc2ccccc2c2oc(C(=O)NCC3CCCO3)cc12` (stereo unspecified) it was -66.7 (inactive); in that of `CC(C)OCCCNc1ncnc2c1[nH]c1ccc(F)cc12`, -4.51 (inactive).
On to `COc1cccc(-n2cc3c(c2-c2ccccc2)c(=O)n(C)c(=O)n3C)c1`, for which the fluorescence change (max-min) was -42.2 (inactive).
Then `CC(C[N+](C)(C)C)OC(N)=O` (stereo unspecified), with 11.8 (inactive); and `CCOc1ccc(NC(=O)N2CC=C(n3c(=O)[nH]c4ccccc43)CC2)cc1`, with -26.4 (inactive); and `COc1ccc(Nc2oc(-c3ccccc3Cl)nc2C#N)cc1`, with -74.3 (inactive).
In the case of `Cc1cc2cc(CN(Cc3cccs3)Cc3nnnn3CC3CCCO3)c(=O)[nH]c2cc1C` (stereo unspecified) it was -27 (inactive); in that of `O=C(CSCc1cccs1)N1CCCC1`, -76.4 (inactive).
In the case of `COc1ccc(C2C(C(=O)N3CCN(c4ccc(OC)cc4)CC3)c3ccccc3C(=O)N2C)cc1` (stereo unspecified) it was -57.8 (inactive).
As for `CCCOc1ccccc1C1CC(=O)Nc2cc3c(cc21)OCO3` (stereo unspecified), the fluorescence change (max-min) is -71.7 (inactive).
Then `CC(=O)OC(C)C[N+](C)(C)C` (stereo unspecified), with 146 (active); and `CCN(CC)c1ccc2cc(C(=O)O)c(=O)oc2c1`, with 137 (inactive); and `O=C(NCCc1ccc2c(c1)OCCO2)c1cc2ccccc2o1`, with -9.99 (inactive).
Consider `COC(=O)c1ccc(CSc2nc3ccccc3c(=O)n2-c2cccc(OC)c2)o1`, for which the fluorescence change (max-min) is -28.9 (inactive).
Then `CCOc1ccc2nc(N3CCCN(C(=O)Nc4ccccc4C)CC3)c(C#N)cc2c1`, with 246 (active); and `CCOc1nc(-c2ccc(OC)cc2)ccc1-c1noc(-c2cc(OC)c(OC)c(OC)c2)n1`, with 18.4 (inactive); and `CCOC(=O)C1CCCN(C(=O)c2ccc(CS(=O)(=O)c3ccc(Br)cc3)o2)C1` (stereo unspecified), with -59.9 (inactive).
In the case of `c1ccc2c(c1)OCC(CNc1ncnc3nc[nH]c13)O2` (stereo unspecified) it was 1130 (active).
Turning to `COc1ccc(NC(=O)C2CCCN(S(=O)(=O)c3cccc4cccnc34)C2)cc1OC` (stereo unspecified), the fluorescence change (max-min) is -56.1 (inactive).
Then `O=C(CSc1nnc(-c2ccco2)n1Cc1ccccc1)NC(=O)NCc1ccco1`, with -23.1 (inactive); and `O=C(c1ccccc1)c1ccc(OC(=O)N2CCCC2)cc1`, with -25.9 (inactive).
Then `O=C(O)c1ccc(COCC(F)(F)F)cc1`, with -14 (inactive); and `c1n[nH]c(NCc2ccc3c(c2)OCO3)n1`, with -28.2 (inactive); and `COc1ccccc1N1CCN(C(=O)c2c(-c3c(Cl)cccc3Cl)noc2C)CC1`, with -27 (inactive).
In the case of `CCOc1cc(N2CCOCC2)c(OCC)cc1NC(=O)COc1cccc2cccnc12` it was -39.2 (inactive); in that of `FC(F)(F)COc1nc(N2CCCCC2)nc(N2CCNCC2)n1`, -26.5 (inactive).
Turning to `CC(C)(C)c1cc(CN2CCN(CCC#N)CC2)cc(C(C)(C)C)c1O`, the fluorescence change (max-min) is -27.3 (inactive).
Then `C(=N\n1cnnc1)/c1cccnc1`, with -25.3 (inactive); and `COc1ncnc2c1N=C1CC(C)(C)CC(N)=C1S2`, with 136 (active); and `COc1ccc2nc(N3CCCC(O)C3)c(C#N)cc2c1` (stereo unspecified), with 176 (active).
On to `COc1ccc2[nH]c(=O)c(CN(CC3CCCO3)C(=O)Nc3ccccc3)cc2c1` (stereo unspecified), for which the fluorescence change (max-min) is -53.6 (inactive).
In the case of `CCN=C1SC(CC(=O)Nc2ccc(C)cc2)C(=O)N1CC` (stereo unspecified) it was -71.4 (active); in that of `Cn1c(C(=O)NCCc2ccsc2)cc2c(=O)n(C)c3ccccc3c21`, -42.5 (inactive); in that of `N#CC1=C(N)Oc2c(sc3ccccc23)C1c1ccco1` (stereo unspecified), 50 (inactive).
Then `COc1ccccc1NC(=O)CSc1nnc(Cn2nnc(-c3ccccc3)n2)n1-c1ccccc1`, with -51.1 (inactive); and `COc1cc(C(=O)Nc2oc(-c3ccccc3)c(-c3ccccc3)c2C#N)cc(OC)c1OC`, with -47.4 (inactive); and `CCOc1cc(-c2nc3cc(C)ccn3c2NCC2CCCO2)ccc1O` (stereo unspecified), with -60.7 (inactive).

The values are drawn from PubChem BioAssay AID1741 (Vanderbilt High Throughput Screening Facility, 2009).
